What was measured:
[1] = biological target: T1, Phosphorylase b kinase gamma catalytic chain, liver/testis isoform (Homo sapiens) (UniProt P15735); conditions: at 1 µM
T1 sequence (whole entry): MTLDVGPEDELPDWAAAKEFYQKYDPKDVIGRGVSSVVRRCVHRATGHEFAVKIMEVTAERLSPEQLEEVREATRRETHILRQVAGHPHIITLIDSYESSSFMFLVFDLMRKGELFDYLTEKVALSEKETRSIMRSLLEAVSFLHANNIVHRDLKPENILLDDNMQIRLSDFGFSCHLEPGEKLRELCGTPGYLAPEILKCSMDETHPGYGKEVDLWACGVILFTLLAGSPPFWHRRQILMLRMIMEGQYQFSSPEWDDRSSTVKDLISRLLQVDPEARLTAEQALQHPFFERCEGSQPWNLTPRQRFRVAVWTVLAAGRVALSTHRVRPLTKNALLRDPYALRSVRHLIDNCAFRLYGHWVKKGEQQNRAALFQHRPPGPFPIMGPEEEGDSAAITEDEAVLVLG

[2] = biological target: T1, Phosphorylase b kinase gamma catalytic chain, liver/testis isoform (Homo sapiens); conditions: at 10 µM
[3] = biological target: Serine/threonine-protein kinase pim-1 (Homo sapiens) (UniProt P11309); conditions: at 1 µM
[4] = biological target: Serine/threonine-protein kinase pim-1 (Homo sapiens) (UniProt P11309); conditions: at 10 µM
[5] = biological target: Serine/threonine-protein kinase pim-2 (Homo sapiens) (UniProt Q9P1W9); conditions: at 1 µM
[6] = biological target: Serine/threonine-protein kinase pim-2 (Homo sapiens) (UniProt Q9P1W9); conditions: at 10 µM
[7] = biological target: Serine/threonine-protein kinase pim-3 (Homo sapiens) (UniProt Q86V86); conditions: at 1 µM
[8] = biological target: Serine/threonine-protein kinase pim-3 (Homo sapiens) (UniProt Q86V86); conditions: at 10 µM
[9] = biological target: Serine/threonine-protein kinase PLK1 (Homo sapiens) (UniProt P53350); conditions: at 1 µM
[10] = biological target: Serine/threonine-protein kinase PLK1 (Homo sapiens) (UniProt P53350); conditions: at 10 µM
[11] = biological target: Serine/threonine-protein kinase PLK3 (Homo sapiens) (UniProt Q9H4B4); conditions: at 1 µM
[12] = biological target: Serine/threonine-protein kinase PLK3 (Homo sapiens) (UniProt Q9H4B4); conditions: at 10 µM
[13] = biological target: T2, cAMP-dependent protein kinase catalytic subunit PRKX (Homo sapiens) (UniProt P51817); conditions: at 1 µM
T2 sequence (whole entry): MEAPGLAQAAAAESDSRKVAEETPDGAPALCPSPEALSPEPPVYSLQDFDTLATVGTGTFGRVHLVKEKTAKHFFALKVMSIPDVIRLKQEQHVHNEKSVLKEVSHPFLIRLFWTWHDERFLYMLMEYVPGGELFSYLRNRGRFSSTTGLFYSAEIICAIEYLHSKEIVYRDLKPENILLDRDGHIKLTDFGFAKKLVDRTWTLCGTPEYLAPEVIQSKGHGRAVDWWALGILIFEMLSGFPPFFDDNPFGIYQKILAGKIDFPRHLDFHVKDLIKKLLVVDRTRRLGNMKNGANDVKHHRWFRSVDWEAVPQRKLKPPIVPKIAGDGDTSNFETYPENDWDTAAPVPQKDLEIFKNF

[14] = biological target: T2, cAMP-dependent protein kinase catalytic subunit PRKX (Homo sapiens); conditions: at 10 µM
[15] = biological target: Protein-tyrosine kinase 2-beta (Homo sapiens) (UniProt Q14289); conditions: at 1 µM
[16] = biological target: Protein-tyrosine kinase 2-beta (Homo sapiens) (UniProt Q14289); conditions: at 10 µM
[17] = biological target: Receptor-interacting serine/threonine-protein kinase 2 (Homo sapiens) (UniProt O43353); conditions: at 1 µM
[18] = biological target: Receptor-interacting serine/threonine-protein kinase 2 (Homo sapiens) (UniProt O43353); conditions: at 10 µM
[19] = biological target: Rho-associated protein kinase 1 (Homo sapiens) (UniProt Q13464); conditions: at 1 µM
[20] = biological target: Rho-associated protein kinase 1 (Homo sapiens) (UniProt Q13464); conditions: at 10 µM

Sequence of Rho-associated protein kinase 1 (Homo sapiens) (Q13464 2-1354 limits assumed): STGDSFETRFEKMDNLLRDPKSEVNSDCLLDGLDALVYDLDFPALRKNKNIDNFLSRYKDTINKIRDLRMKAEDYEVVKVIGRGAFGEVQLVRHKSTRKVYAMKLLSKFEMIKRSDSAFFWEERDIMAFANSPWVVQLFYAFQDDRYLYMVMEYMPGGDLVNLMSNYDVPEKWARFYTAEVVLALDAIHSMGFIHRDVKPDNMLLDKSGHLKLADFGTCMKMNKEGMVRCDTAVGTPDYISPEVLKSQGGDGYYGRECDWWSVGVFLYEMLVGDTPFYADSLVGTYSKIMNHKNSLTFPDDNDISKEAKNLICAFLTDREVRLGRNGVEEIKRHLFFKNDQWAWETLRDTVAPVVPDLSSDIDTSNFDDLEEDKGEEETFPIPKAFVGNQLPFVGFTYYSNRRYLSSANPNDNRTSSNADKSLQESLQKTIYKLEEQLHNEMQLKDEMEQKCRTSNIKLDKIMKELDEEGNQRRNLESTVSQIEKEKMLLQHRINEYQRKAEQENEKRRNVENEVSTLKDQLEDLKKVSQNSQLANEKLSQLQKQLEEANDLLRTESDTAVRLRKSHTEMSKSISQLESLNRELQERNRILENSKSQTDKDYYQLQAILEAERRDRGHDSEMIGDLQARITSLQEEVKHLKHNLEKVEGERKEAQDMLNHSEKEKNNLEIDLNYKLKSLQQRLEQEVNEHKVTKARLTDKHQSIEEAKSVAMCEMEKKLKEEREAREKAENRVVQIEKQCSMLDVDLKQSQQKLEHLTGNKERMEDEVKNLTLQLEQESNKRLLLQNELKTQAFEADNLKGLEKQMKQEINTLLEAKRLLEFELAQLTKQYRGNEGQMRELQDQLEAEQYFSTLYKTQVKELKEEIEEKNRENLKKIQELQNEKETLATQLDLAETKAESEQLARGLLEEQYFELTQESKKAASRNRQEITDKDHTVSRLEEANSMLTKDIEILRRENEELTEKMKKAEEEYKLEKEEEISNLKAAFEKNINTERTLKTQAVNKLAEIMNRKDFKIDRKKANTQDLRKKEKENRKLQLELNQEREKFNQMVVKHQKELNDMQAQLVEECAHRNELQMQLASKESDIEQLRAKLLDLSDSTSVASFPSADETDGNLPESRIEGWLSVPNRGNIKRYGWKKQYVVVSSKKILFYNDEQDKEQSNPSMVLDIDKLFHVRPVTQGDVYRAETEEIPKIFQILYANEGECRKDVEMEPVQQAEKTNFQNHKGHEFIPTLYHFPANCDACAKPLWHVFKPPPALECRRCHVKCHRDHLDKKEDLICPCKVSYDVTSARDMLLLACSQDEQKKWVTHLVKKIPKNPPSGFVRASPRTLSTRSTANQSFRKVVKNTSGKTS
Sequence of Serine/threonine-protein kinase pim-2 (Homo sapiens) (Q9P1W9 whole entry, looked up): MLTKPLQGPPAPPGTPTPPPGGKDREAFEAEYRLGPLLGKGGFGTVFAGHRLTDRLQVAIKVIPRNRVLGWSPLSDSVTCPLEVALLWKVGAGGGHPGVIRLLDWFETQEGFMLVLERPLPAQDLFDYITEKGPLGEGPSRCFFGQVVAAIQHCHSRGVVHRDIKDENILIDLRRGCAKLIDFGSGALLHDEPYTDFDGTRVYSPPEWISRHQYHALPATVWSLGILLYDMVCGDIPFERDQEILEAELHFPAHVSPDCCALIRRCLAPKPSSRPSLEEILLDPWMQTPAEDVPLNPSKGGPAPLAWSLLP
Sequence of Receptor-interacting serine/threonine-protein kinase 2 (Homo sapiens) (O43353 whole entry): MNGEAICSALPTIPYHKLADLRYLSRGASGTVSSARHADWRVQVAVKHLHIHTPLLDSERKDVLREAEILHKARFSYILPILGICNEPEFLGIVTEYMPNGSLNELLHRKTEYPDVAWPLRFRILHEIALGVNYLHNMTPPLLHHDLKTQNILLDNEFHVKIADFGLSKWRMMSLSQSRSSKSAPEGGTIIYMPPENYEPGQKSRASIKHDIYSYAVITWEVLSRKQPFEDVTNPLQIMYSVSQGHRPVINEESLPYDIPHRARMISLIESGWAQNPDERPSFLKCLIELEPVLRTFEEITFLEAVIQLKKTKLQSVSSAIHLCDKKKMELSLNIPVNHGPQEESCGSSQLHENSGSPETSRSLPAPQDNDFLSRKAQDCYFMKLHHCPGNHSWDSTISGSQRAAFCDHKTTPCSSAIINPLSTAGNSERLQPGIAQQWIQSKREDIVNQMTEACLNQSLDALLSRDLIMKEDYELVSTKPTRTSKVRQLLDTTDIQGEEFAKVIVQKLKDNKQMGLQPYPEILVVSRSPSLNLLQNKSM
Sequence of Serine/threonine-protein kinase PLK3 (Homo sapiens) (Q9H4B4 whole entry, looked up): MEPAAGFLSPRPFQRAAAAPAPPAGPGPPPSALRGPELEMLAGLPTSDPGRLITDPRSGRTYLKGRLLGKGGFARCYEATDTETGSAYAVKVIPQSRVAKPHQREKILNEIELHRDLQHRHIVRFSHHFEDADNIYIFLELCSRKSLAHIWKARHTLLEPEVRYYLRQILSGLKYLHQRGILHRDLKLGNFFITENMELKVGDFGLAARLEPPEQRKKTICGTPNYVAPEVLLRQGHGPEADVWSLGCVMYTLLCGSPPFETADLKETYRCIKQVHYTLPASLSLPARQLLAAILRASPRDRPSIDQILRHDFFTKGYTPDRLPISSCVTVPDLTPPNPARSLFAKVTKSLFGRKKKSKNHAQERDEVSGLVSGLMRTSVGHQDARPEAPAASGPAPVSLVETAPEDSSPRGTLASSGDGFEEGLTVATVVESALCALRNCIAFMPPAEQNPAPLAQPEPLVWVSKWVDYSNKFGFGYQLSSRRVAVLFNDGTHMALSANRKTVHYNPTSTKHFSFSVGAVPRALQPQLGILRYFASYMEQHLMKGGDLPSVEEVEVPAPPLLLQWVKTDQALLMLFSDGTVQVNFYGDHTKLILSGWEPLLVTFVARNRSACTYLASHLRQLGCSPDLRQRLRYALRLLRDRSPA
Sequence of Protein-tyrosine kinase 2-beta (Homo sapiens) (Q14289 whole entry, looked up): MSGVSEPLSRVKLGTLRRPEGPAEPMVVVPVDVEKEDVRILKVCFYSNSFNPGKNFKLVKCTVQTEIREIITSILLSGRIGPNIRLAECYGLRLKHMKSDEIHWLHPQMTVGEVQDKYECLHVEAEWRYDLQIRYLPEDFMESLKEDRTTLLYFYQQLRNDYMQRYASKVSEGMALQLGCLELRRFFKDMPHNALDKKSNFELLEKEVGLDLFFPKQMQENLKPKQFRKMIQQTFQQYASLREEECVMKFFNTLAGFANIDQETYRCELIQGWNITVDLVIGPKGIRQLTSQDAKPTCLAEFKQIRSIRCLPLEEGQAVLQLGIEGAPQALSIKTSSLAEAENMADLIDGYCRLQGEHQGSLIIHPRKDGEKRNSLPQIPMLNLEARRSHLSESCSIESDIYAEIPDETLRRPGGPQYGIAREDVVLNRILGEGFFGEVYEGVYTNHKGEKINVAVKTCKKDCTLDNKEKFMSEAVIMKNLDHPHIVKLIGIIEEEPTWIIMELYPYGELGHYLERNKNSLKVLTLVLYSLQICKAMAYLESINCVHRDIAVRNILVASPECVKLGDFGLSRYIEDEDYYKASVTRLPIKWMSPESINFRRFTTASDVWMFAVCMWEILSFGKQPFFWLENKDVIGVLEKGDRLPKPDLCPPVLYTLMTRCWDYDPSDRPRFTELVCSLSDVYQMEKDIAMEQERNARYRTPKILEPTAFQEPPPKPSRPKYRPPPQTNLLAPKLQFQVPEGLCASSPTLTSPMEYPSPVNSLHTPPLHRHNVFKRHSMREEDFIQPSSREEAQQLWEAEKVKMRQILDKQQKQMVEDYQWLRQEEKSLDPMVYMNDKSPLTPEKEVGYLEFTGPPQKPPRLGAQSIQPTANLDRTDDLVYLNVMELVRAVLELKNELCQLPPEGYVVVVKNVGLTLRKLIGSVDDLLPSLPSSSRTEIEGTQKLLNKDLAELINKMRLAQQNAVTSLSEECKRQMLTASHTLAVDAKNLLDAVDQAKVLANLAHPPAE
Sequence of Serine/threonine-protein kinase pim-1 (Homo sapiens) (P11309 whole entry, looked up): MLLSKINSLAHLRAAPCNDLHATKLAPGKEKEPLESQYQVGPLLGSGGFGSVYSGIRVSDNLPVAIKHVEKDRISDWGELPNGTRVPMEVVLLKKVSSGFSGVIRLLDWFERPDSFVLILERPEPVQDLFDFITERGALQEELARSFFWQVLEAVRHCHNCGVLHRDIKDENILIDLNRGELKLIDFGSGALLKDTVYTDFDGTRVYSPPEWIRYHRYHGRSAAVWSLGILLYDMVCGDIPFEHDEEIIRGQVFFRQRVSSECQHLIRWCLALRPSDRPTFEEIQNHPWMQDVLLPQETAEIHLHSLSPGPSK

SMILES | residual activity [1] | residual activity [2] | residual activity [3] | residual activity [4] | residual activity [5] | residual activity [6] | residual activity [7] | residual activity [8] | residual activity [9] | residual activity [10] | residual activity [11] | residual activity [12] | residual activity [13] | residual activity [14] | residual activity [15] | residual activity [16] | residual activity [17] | residual activity [18] | residual activity [19] | residual activity [20]
O=C1c2ccccc2-[n+]2ccc3c([nH]c4ccccc43)c21 | 108% | 99% | 110% | 91% | 144% | 130% | 81% | 74% | 75% | 74% | 98% (inactive) | 91% | 92% | 53% | 101% | 97% | 90% | 88% | 126% | 115%
NC(=O)c1ccc2[nH]c(-c3ccc(Oc4ccc(Cl)cc4)cc3)nc2c1 | 89% | 80% | 121% | 116% | 108% | 119% | 83% | 83% | 75% | 69% | 97% (inactive) | 91% | 72% | 112% | 100% | 86% | 82% | 66% | 123% | 118%
O=c1c2ccccc2[nH]c(=S)n1CCN1CCC(=C(c2ccc(F)cc2)c2ccc(F)cc2)CC1 | 103% | 105% | 89% | 105% | 75% | 133% | 98% | 99% | 104% | 68% | 98% (inactive) | 89% | 87% | 52% | 136% | 91% | 100% | 101% | 114% | 127%
Oc1ccc(Nc2nc(-c3ccc(Cl)cc3)cs2)cc1 | 129% | 130% | 77% | 52% | 126% | 82% | 93% | 97% | 97% | 90% | 100% (inactive) | 94% | 78% | 118% | 109% | 106% | 107% | 89% | 122% | 121%
O=C(O)c1ccc2c3c1cccc3c(=O)n1c3ccccc3nc21 | 95% | 72% | 58% | 23% | 14% | 0% | 15% | 1% | 92% | 94% | 106% (inactive) | 98% | 84% | 68% | 88% | 42% | 96% | 82% | 113% | 80%
O=C(Nc1cccc(Nc2nccc(Nc3cccc(C(F)(F)F)c3)n2)c1)C1CC1 | 94% | 80% | 66% | 64% | 110% | 119% | 104% | 104% | 78% | 74% | 73% (inactive) | 88% | 103% | 51% | 55% | 12% | 69% | 71% | 106% | 127%
CCOc1cc2ncnc(Nc3cccc(Br)c3)c2cc1OCC | 92% | 108% | 65% | 57% | 92% | 79% | 96% | 94% | 80% | 81% | 87% (inactive) | 100% | 98% | 78% | 110% | 58% | 24% | 12% | 94% | 95%
Nc1ccc2ncnc(NCCc3ccc(Oc4ccccc4)cc3)c2c1 | 88% | 75% | 100% | 93% | 93% | 136% | 90% | 89% | 90% | 85% | 102% (inactive) | 96% | 109% | 58% | 88% | 72% | 102% | 88% | 106% | 100%
O=C1NC(=O)/C(=C/c2ccc3c(c2)OC(F)(F)O3)S1 | 85% | 94% | 37% | 5% | 58% | 10% | 88% | 41% | 101% | 61% | 94% (inactive) | 96% | 88% | 77% | 135% | 101% | 99% | 83% | 95% | 116%
Oc1c2ccccc2c2c3c(cccc13)N=N2 | 77% | 15% | 68% | 18% | 58% | 21% | 75% | 59% | 69% | 64% | 94% (inactive) | 82% | 86% | 70% | 68% | 23% | 70% | 52% |  | 95%
COc1ccc(OC)c2c(=S)c3ccccc3[nH]c12 | 119% | 103% | 97% | 52% | 117% | 77% | 88% | 80% | 80% | 91% | 99% (inactive) | 95% | 83% | 83% | 79% | 105% | 85% | 80% | 122% | 102%
COc1cccc(-c2cc(=O)c3ccccc3o2)c1N | 113% | 117% | 82% | 58% | 126% | 102% | 89% | 91% | 81% | 102% | 111% (inactive) |  | 90% | 33% | 106% | 112% | 92% | 106% | 117% | 100%
CC#CC(=O)Nc1cc2c(Nc3ccc(F)c(Cl)c3)ncnc2cn1 | 92% | 105% | 88% | 101% | 82% | 109% | 91% | 91% | 98% | 81% | 96% (inactive) | 82% | 100% | 93% | 120% |  | 82% | 60% | 99% | 116%

Reference: ChEMBL document CHEMBL2218924, “A broad activity screen in support of a chemogenomic map for kinase signalling research and drug discovery” (Biochem J, 2013)
